Test results taken from PubChem BioAssay (Tox21).
Records with an inconclusive call do not appear. Entries that show only a call come without a potency. Values without a mark were called inactive. The source made the active and inactive calls. Calls come from the whole dose curve; as a rule, active = well fitted inhibition curve with a large enough effect in the signal ratio in the repeat runs, with a control signal flat; inconclusive = weak or mixed curves, or effect the other way; inactive = flat fitted curve, though single readings scatter; the % refers to the signal ratio.

Target: D(2) dopamine receptor (Homo sapiens) (UniProt P14416)
Sequence (P14416 whole entry, looked up): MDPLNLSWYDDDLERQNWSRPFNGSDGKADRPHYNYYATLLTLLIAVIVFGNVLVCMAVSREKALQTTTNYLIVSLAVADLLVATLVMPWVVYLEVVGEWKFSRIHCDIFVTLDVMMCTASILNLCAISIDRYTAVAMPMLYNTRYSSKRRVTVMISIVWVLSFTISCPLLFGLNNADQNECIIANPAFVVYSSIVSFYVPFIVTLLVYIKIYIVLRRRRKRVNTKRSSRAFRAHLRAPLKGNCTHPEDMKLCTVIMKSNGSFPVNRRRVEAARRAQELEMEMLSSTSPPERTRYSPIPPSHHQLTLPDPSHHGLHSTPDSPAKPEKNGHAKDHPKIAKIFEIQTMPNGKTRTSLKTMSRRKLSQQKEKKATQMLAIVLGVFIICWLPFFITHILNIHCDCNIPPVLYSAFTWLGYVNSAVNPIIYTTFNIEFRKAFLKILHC
Test: Dopamine D2 receptor (DRD2) small molecule antagonists, cell-based qHTS assay (AID 1963595)
Outline: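 DRD2-HEK293; 0.1 mM Ro20-1724; cpd 10 min RT; NKH477 200 nM + quinpirole 12 nM, 30 min RT; HTRF cAMP (cAMP-d2/anti-cAMP cryptate), 665/620 nm ratio after 1 h.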

For CC(=O)N(CC(O)CO)c1c(I)c(C(=O)NCC(O)CO)c(I)c(C(=O)NCC(O)CO)c1I (stereo not drawn), which Potency is on record?
The Potency was “inactive”.

CC(C)(CCl)c1ccccc1 was tested. Which Potency did it give?
Its Potency is “inactive”.

CN(C)N=Nc1ccccc1 was tested. Which Potency did it give?
The Potency was “inactive”.

With CCCC(C)C(O)CC (stereo not drawn) as the compound, how does the Potency read?
Its Potency is “inactive”.

How did the Potency turn out when CCCCCCCCCCCCC(=O)O was run?
The Potency was “inactive”.

CCC(C)=O was tested. Which Potency did it give?
The Potency was “inactive”.

NC/C=C/C(=O)O was tested. Which Potency did it give?
The Potency was “inactive”.

With CC(=O)Nc1ccc(N=Nc2cc(C)ccc2O)cc1 as the compound, how does the Potency read?
The Potency was “inactive”.

For O=C(OC(=O)c1ccccc1)c1ccccc1, which Potency is on record?
The Potency was “inactive”.

How did the Potency turn out when CCCCC(C)C(=O)O (stereo not drawn) was run?
The Potency was “inactive”.

How did the Potency turn out when CCCCCCCCCOS(=O)(=O)O was run?
Its Potency is “inactive”.

With O=c1[nH]c(=O)c2ccccc2o1 as the compound, how does the Potency read?
The Potency was “inactive”.

For CCCc1c2oc(C(=O)O)cc(=O)c2cc2c(=O)cc(C(=O)O)n(CC)c12, which Potency is on record?
Its Potency is “inactive”.

CCCCCCCCCCCCI was tested. Which Potency did it give?
Its Potency is “inactive”.

O=C(c1ccccc1)C1(O)CCCCC1 was tested. Which Potency did it give?
The Potency was “inactive”.

With CC(C)Nc1ccccc1 as the compound, how does the Potency read?
Its Potency is “inactive”.

How did the Potency turn out when C=CCCCCCCCCO was run?
The Potency was “inactive”.

O=C(O)CCc1ccccc1 was tested. Which Potency did it give?
The Potency was “inactive”.

With Cc1nc2ccccc2s1 as the compound, how does the Potency read?
Its Potency is “inactive”.

Cc1cccc(N)n1 was tested. Which Potency did it give?
Its Potency is “inactive”.

CO[C@@]1(NC(=O)CSC[C@@H](N)C(=O)O)C(=O)N2C(C(=O)O)=C(CSc3nnnn3C)CS[C@@H]21 was tested. Which Potency did it give?
The Potency was “inactive”.

How did the Potency turn out when CC1=CCC(C(C)(C)O)CC1 (stereo not drawn) was run?
Its Potency is “inactive”.

O=c1oc2c(O)c(O)cc3c(=O)oc4c(O)c(O)cc1c4c23 was tested. Which activity change, negative = inhibition did it give?
Its activity change, negative = inhibition is 0.195% [at 18.9 µM].

For CC(=N\O)/C(C)=N/O, which Potency is on record?
The Potency was “inactive”.

How did the Potency turn out when CCCCCCN was run?
Its Potency is “inactive”.

With COc1ccc2cc1Oc1cc3c(cc1OC)CC[N+](C)(C)[C@H]3Cc1ccc(cc1)Oc1c(OC)c(OC)cc3c1[C@@H](C2)[N+](C)(C)CC3 as the compound, how does the Potency read?
Its Potency is “inactive”.

With COc1cc(C)c(Cc2cnc(N)nc2N)cc1OC as the compound, how does the Potency read?
Its Potency is “inactive”.

Which Potency does the source give for Cc1ccccc1C here?
Its Potency is “inactive”.

Which Potency does the source give for C[n+]1ccn(Cc2ccccc2)c1 here?
The Potency was “inactive”.

How did the Potency turn out when CC1(C)Oc2ccc(C#N)cc2[C@@H](N2CCCC2=O)[C@@H]1O was run?
The Potency was “inactive”.

Which Potency does the source give for F[Si-2](F)(F)(F)(F)F here?
Its Potency is “inactive”.

Which Potency does the source give for CCOC(=O)C(C)C(C)=O (stereo not drawn) here?
Its Potency is “inactive”.

With COC(=O)c1cc(Cl)c(NC(C)=O)cc1OC as the compound, how does the Potency read?
Its Potency is “inactive”.

For CCCCC(O)/C=C(C)/C=C/C=C/C(=O)N1CCCC1=O (stereo not drawn), which Potency is on record?
Its Potency is “inactive”.

How did the Potency turn out when COc1ccccc1C=O was run?
The Potency was “inactive”.

Which Potency does the source give for CC(=O)CC(C)=O here?
Its Potency is “inactive”.

For O=C(CCN1CCN(CCO)CC1)N1c2ccccc2Sc2ccc(C(F)(F)F)cc21, which Potency is on record?
The Potency was “inactive”.

C=CC(=O)OCCOC1C2CCC1C1CC=CC12 (stereo not drawn) was tested. Which activity change, negative = inhibition did it give?
Its activity change, negative = inhibition is 7.6% [at 18.9 µM].

CC(C)(O)Cc1ccccc1 was tested. Which Potency did it give?
Its Potency is “inactive”.

CC1CCc2nccnc21 (stereo not drawn) was tested. Which Potency did it give?
Its Potency is “inactive”.

How did the Potency turn out when CNC(=O)c1c(I)c(NC(C)=O)c(I)c(C(=O)O)c1I was run?
The Potency was “inactive”.

For CC(CO)Oc1ccccc1 (stereo not drawn), which Potency is on record?
Its Potency is “inactive”.

For O=C(O)c1cccnc1C(=O)O, which Potency is on record?
Its Potency is “inactive”.

How did the Potency turn out when Cc1ccc(C(=O)C(=O)O)cc1C was run?
Its Potency is “inactive”.

With CCC(N)(CO)CO as the compound, how does the Potency read?
Its Potency is “inactive”.

For CCC1COC(=O)O1 (stereo not drawn), which Potency is on record?
The Potency was “inactive”.

With CCC(CC)C(C)CCOC(C)=O (stereo not drawn) as the compound, how does the Potency read?
The Potency was “inactive”.

How did the Potency turn out when CC1(C)C(=O)N(Br)C(=O)N1Cl was run?
Its Potency is “inactive”.

O=C1C=CC(=O)O1 was tested. Which Potency did it give?
Its Potency is “inactive”.

Which Potency does the source give for CCCCCCCCC(=O)OCC here?
The Potency was “inactive”.

Which Potency does the source give for C=CC(O)CCCCC (stereo not drawn) here?
Its Potency is “inactive”.

How did the Potency turn out when CCC(=O)OCc1ccc(OC)cc1 was run?
The Potency was “inactive”.

Which Potency does the source give for Cc1ccc(N=Nc2c(O)ccc3ccccc23)c(C)c1 here?
Its Potency is “inactive”.

How did the Potency turn out when CC(S)C(=O)NCC(=O)O (stereo not drawn) was run?
The Potency was “inactive”.

O=C1Nc2ccccc2C1=O was tested. Which Potency did it give?
The Potency was “inactive”.

How did the activity change, negative = inhibition turn out when N[C@@H](CSSC[C@H](N)C(=O)O)C(=O)O was run?
The activity change, negative = inhibition was 5.54% [at 0.348 µM].

COc1ccc(Br)c(C)c1 was tested. Which Potency did it give?
The Potency was “inactive”.

For C=C(C)[C@@H]1CCC2=CCC[C@@H](C)[C@]2(C)C1, which Potency is on record?
The Potency was “inactive”.

Which Potency does the source give for CCC(C)(C)C1CCC(=O)CC1 here?
Its Potency is “inactive”.

Which Potency does the source give for CN(C(=O)c1c(O)c2ccccc2n(C)c1=O)c1ccccc1 here?
The Potency was “inactive”.

How did the Potency turn out when CC(=O)N(c1onc(C)c1C)S(=O)(=O)c1ccc(N)cc1 was run?
Its Potency is “inactive”.

How did the Potency turn out when CC(C)C(=O)OCCOc1ccccc1 was run?
The Potency was “inactive”.

Which Potency does the source give for CSCCC=O here?
The Potency was “inactive”.

Which Potency does the source give for COc1nc(N)nc2nc[nH]c12 here?
Its Potency is “inactive”.

How did the Potency turn out when Cn1cc(S(C)=O)c(=O)c2ccc(F)cc21 (stereo not drawn) was run?
Its Potency is “inactive”.

With O=C1CCC(=O)O1 as the compound, how does the Potency read?
Its Potency is “inactive”.

COc1cccc(OC)c1C(=O)N[C@@H]1C(=O)N2[C@@H]1SC(C)(C)[C@@H]2C(=O)O was tested. Which Potency did it give?
The Potency was “inactive”.

With Nc1ccncc1N as the compound, how does the Potency read?
The Potency was “inactive”.

CCO[Si](C)(C)OCC was tested. Which Potency did it give?
The Potency was “inactive”.

CCCOCCC was tested. Which Potency did it give?
Its Potency is “inactive”.

Which Potency does the source give for O=S(=O)(O)CCN1CCN(CCO)CC1 here?
The Potency was “inactive”.

How did the Potency turn out when CCOC(=O)c1ccccc1C was run?
The Potency was “inactive”.

Which Potency does the source give for C=CCCCCCCCCCCCC here?
The Potency was “inactive”.

Which Potency does the source give for C=CC(=O)OCCCCCC here?
Its Potency is “inactive”.

O=[N+]([O-])c1ccc(Oc2ccc([N+](=O)[O-])cc2)cc1 was tested. Which Potency did it give?
Its Potency is “inactive”.

How did the Potency turn out when C=CCOC(=O)CCCCCCCC was run?
The Potency was “inactive”.

For CO[Si](OC)(OC)c1ccccc1, which Potency is on record?
Its Potency is “inactive”.

NC(=S)N/N=C/c1cccnc1 was tested. Which Potency did it give?
Its Potency is “inactive”.

Which Potency does the source give for O=C[C@H](O)[C@@H](O)[C@H](O)[C@H](O)CO here?
The Potency was “inactive”.

For [Cl][Nd]([Cl])[Cl], which Potency is on record?
The Potency was “inactive”.

With C=CC(C)(CCC=C(C)C)OC=O (stereo not drawn) as the compound, how does the Potency read?
The Potency was “inactive”.

How did the Potency turn out when C=C1[C@H]2CC[C@@H]3[C@H]2C(C)(C)CCC[C@]13C was run?
Its Potency is “inactive”.

For Cc1cn([C@H]2C[C@H](F)[C@@H](CO)O2)c(=O)[nH]c1=O, which Potency is on record?
The Potency was “inactive”.

With O=C[C@H](O)[C@H](O)[C@H](O)CO as the compound, how does the Potency read?
Its Potency is “inactive”.

CCCCC(CC)COCCO (stereo not drawn) was tested. Which Potency did it give?
Its Potency is “inactive”.

With OC1OC[C@@H](O)[C@H](O)[C@H]1O (stereo partly drawn) as the compound, how does the Potency read?
Its Potency is “inactive”.

With CC1CCCC(=O)C1=O (stereo not drawn) as the compound, how does the Potency read?
Its Potency is “inactive”.

With CCCO[Si](OCCC)(OCCC)OCCC as the compound, how does the Potency read?
Its Potency is “inactive”.

Which Potency does the source give for CC(C)c1cccc(C(C)C)c1N here?
Its Potency is “inactive”.

CCCCOC(=O)CCCCCCCC(=O)OCCCC was tested. Which Potency did it give?
The Potency was “inactive”.

For CC(C)C(=O)c1c(C(C)C)nn2ccccc12, which Potency is on record?
The Potency was “inactive”.

For CN(C)c1ccc(Cc2ccc(N(C)C)cc2)cc1, which Potency is on record?
Its Potency is “inactive”.

For Cc1ccc(C(=O)Nc2ccc(S(=O)(=O)O)c3cc(S(=O)(=O)O)cc(S(=O)(=O)O)c23)cc1NC(=O)c1cccc(NC(=O)Nc2cccc(C(=O)Nc3cc(C(=O)Nc4ccc(S(=O)(=O)O)c5cc(S(=O)(=O)O)cc(S(=O)(=O)O)c45)ccc3C)c2)c1, which Potency is on record?
Its Potency is “inactive”.

For CCCCCCCOC(C)=O, which Potency is on record?
Its Potency is “inactive”.

Cc1nc(C)c(C)nc1C was tested. Which Potency did it give?
The Potency was “inactive”.

Which Potency does the source give for CC(C)=CCCC(C)CCOC(=O)C(C)C (stereo not drawn) here?
Its Potency is “inactive”.

COc1nc(C)nc(NC(=O)NS(=O)(=O)c2ccccc2OCCCl)n1 was tested. Which Potency did it give?
Its Potency is “inactive”.

Which Potency does the source give for CCCCCCCCCCCCCCCCC here?
The Potency was “inactive”.
